Screening results: PubChem, National Center for Advancing Translational Sciences (NCATS)
Rows were chosen to be rich in hits. Some 5.6% of all compounds tested hit in one or more screens of this group.
PKM2 act: activators of human pyruvate kinase M2 | purified PKM2, Kinase-Glo ATP luminescence, activation; response scale: 0% is enzyme alone, no compound | Potency, µM (series often up to 57.5 µM), usual class: activators | actives 0.34% (n = 260,000) | P14618; further: nearly all actives have a fitted effect of over 55% in size
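hPK-M2, >95% pure; 0.1 mM ADP / 0.5 mM PEP final; imidazole pH7.2 buffer w/ 7 mM MgCl2, 50 mM KCl; 1 h RT; Kinase-Glo lum. Intermediate enzyme activity for dual inhibitor/activator qHTS.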
CtBP-E1A inh: inhibitors of CtBP/E1A interaction; AlphaScreen GST-E1A/His-CtBP binding, 1536-well; active compounds read low; activity change, % (no concentration beside the values); actives 0.49% (n = 340,000); AID 651724; in the data active means activity change below about -65%; inconclusive means mostly about -30% to -63%
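Homogeneous bead-based format: GST-tagged E1A captured on glutathione donor beads, His-tagged CtBP on nickel acceptor beads; compounds precede bead addition by 2 h at 37 °C.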
Six1-Eya2 blk: Six1/Eya2 interaction inhibition. AlphaScreen GST-Six1/His-Eya2 binding, biochemical; active compounds read low. activity change, % (test concentration not listed). actives 0.56% (n = 360,000). AID 651725; in the data active means activity change below about -65%; inconclusive means mostly about -30% to -63%
Target sequence (O00167 whole entry, looked up): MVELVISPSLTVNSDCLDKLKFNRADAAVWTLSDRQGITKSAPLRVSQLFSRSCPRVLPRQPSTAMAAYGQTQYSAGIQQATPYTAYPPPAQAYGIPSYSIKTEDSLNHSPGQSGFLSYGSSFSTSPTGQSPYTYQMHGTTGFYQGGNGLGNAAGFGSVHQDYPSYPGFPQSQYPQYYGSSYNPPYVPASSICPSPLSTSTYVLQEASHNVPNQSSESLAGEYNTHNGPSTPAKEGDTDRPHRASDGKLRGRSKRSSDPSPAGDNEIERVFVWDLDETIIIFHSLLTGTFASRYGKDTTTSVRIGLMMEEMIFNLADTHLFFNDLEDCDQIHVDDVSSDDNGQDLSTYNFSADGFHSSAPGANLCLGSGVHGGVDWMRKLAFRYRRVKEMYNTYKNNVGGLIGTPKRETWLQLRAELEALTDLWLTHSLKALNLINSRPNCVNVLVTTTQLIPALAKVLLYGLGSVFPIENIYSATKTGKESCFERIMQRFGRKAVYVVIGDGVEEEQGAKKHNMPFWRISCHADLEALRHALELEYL
Target sequence (Q15475 whole entry, looked up): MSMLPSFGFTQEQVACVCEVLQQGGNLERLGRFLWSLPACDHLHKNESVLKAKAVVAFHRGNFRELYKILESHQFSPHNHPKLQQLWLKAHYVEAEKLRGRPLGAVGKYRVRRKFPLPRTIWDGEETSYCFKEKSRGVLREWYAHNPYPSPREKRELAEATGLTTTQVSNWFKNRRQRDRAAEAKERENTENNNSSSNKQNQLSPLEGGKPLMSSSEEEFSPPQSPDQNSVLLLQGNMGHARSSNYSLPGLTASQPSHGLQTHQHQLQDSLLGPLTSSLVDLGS
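Homogeneous AlphaScreen proximity assay pairing GST-Six1 with His-tagged Eya2 (added as 5X mix: 250 nM and 500 nM) in 50 mM Tris pH 8.0, 300 mM NaCl, 1 mM TCEP. Glutathione donor and nickel acceptor beads; 1 h, 37 °C, dark.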
RORg inh: blocks mouse ROR gamma transcriptional activity | Potency, µM (series often up to 53.6 µM), hits mostly inhibitors | P51450 | actives 5.4% (n = 310,000) | Drosophila S2 Gal4-RORgamma UAS-luciferase reporter, 20 h | AID 2551; further: nearly all actives have a fitted effect of over 60% in size
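Drosophila S2 cells stably expressing Gal4-DBD/mouse RORγ fusion under metallothionein promoter plus UAS-luciferase; compound 1 h, then 700 uM CuSO4 induction for 20 h at ambient temperature; inhibition read as reduced luminescence.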
VP16 counter: inhibits Gal4-VP16 luciferase reporter, ROR gamma counter-screen; Drosophila S2 Gal4-VP16 UAS-luciferase, luminescence, 20 h; Potency, µM (highest dose often 53.6 µM), most hits filed as inhibitors; actives 3.5% (n = 310,000); AID 2546;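 further: Gal4-VP16 expression switched on by copper sulfate through the metallothionein promoter; nearly all actives have a fitted effect of over 50% in size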
Numbers stand for hits; 0 = inactive; ? = inconclusive; - = no result shown; [ ] = another dose, or the depositor's remark. Unless noted, the call rests on the fitted dose curve; in most records, active means well fitted curve in the direction sought with a large enough effect; inconclusive means small, poorly fitted or top-dose-only effect, or another doubt; inactive means no such curve, though single readings can be large; an effect the other way counts as inactive or inconclusive.

SMILES	PKM2 act	CtBP-E1A inh	Six1-Eya2 blk	RORg inh	VP16 counter
CCCCc1nc2c(c3c1C[C@H](C)OC3)CN(C(=O)COC)CC2	0[11.5 µM]	-	-	-	-
COc1ccc(C2CC(c3ccccc3)Oc3cc(C)cc(C)c32)cc1 (stereo unspecified)	-	-	-	0	0
CCCC(C)NC(=S)Nc1cc(C)cc(C)c1 (stereo unspecified)	0	0	0	1.4µM	6.3µM
CCc1cc(OCCCSc2nc(C)cc(=O)[nH]2)ccc1Cl	0	0	0	?	8.91µM
C[C@H]1CN([C@@H](C)CO)C(=O)CCCn2nncc2CO[C@@H]1CN(C)C(=O)NC1CCCCC1	-	0	0	-	-
CCN(C(=O)CN1CCOCC1)c1c(N)n(Cc2ccccc2)c(=O)[nH]c1=O	0	0	0	0	0
FC(F)Oc1ccc(NC(=S)N2CCc3ccccc32)cc1	0	0	0	8.9µM	0
CCOc1ccc(-c2cn(-c3ccccc3OC)c(=S)[nH]2)cc1	-	0	0	3.55µM	8.91µM
CCN(CCn1cccn1)C(=O)C1CCC(=O)N(CCN2CCOCC2)C1 (stereo unspecified)	0	0	0	0	0
COCCN(C(=S)Nc1ccc(C)cc1)C(C)c1ccco1 (stereo unspecified)	0	0	0	?	0
Cc1cc(C)n(-c2nc(N(c3ccccc3)c3ccccc3)nc(-n3nc(C)cc3C)n2)n1	0	0	0	5.6µM	5.6µM
CC1(C)C(=O)NC2=C1C(=O)C(=O)c1ccccc12	-	-	-	1.4µM	2.8µM
Cc1onc(-c2ccccc2)c1-c1n[nH]c(=S)n1-c1ccccc1Cl	0	0	0	4.5µM	16µM
CCOC(=O)c1cc(=O)c2ccc(OCC(=O)Nc3ccc(F)cc3)cc2o1	0	0	0	0	0
CCOc1ccc(-c2n[nH]c(C)c2Oc2ccccc2OC)c(O)c1	0	0	0	2.24µM	2.51µM
CC1CCCCN1S(=O)(=O)c1cccc(S(=O)(=O)N2CCOCC2)c1 (stereo unspecified)	0	0	0	0	0
S=C(NNc1nc(Nc2ccccc2)nc(N2CCCCC2)n1)NC1CCCCC1	0	0	0	4.5µM	13µM
O=C(O)c1ccc(NNC(=S)Nc2cc(C(F)(F)F)ccc2Cl)cc1	0	0	0	3.2µM	?
CCCCCCCCCCCCCC[C@@H](O)[C@@H](O)[C@H](CO)NC(C)=O	-	-	-	0	0
c1ccc(C(NCCNC(c2ccccc2)c2ccccc2)c2ccccc2)cc1	0	0	0	13µM	?
COc1ccc2c(c1)OC(C)(C)C(c1ccccc1)C2c1ccc(OCCN2CCCC2)cc1 (stereo unspecified)	-	-	-	0	0
O=C(c1ccccc1)c1c[nH]c2ccccc12	-	0	0	?	0
Cc1cc(NC(=O)CSc2ccc(-c3cccc([N+](=O)[O-])c3)nn2)no1	0	0	0	0	0
CCOC(=O)c1[nH]c2ccc(OC)cc2c1NC(=O)C(C)N1CCSCC1 (stereo unspecified)	0	-	-	0	0
CC1=CC(=O)C=C(C)C1=NOC(=O)c1cccc([N+](=O)[O-])c1	0	0	0	11.2µM	?
SMILES	PKM2 act	CtBP-E1A inh	Six1-Eya2 blk	RORg inh	VP16 counter
C=CCNC(=S)Nc1ccccc1	0	0	0	0	?
COC(=O)COc1ccc(S(=O)(=O)Nc2cc(OC)ccc2OC)cc1	0	-	-	5.01µM	25.1µM
O=C(N/N=C/c1cc([N+](=O)[O-])ccc1O)Nc1ccccc1	0	0	0	4.5µM	22µM
Cc1ccc(-c2cc(C(=O)N3CCc4ccccc4C3)[nH]n2)cc1C	0	-	0	1µM	0
Cc1nn(Cc2ccccc2)c(Cl)c1/C=C/C(=O)OC(C(=O)NC(N)=O)C(C)C (stereo unspecified)	0	0	0	0	0
Cc1sc2ncnc(Nc3ccccc3)c2c1C	0	0	0	0	0
CCC(C)C(=O)Nc1nc(C)c(-c2csc(Nc3ccc(Cl)cc3)n2)s1 (stereo unspecified)	0	-	0	0	10µM
Cc1ccc(C(=O)Nc2ccc3c(c2)CCC3)o1	0	0	0	?	12.6µM
Cc1cccc(/C=N/n2c(COc3ccccc3)n[nH]c2=S)c1	-	-	0	7.1µM	?
Cc1cc(C)n(-c2ccc(C(=O)OCC(=O)Nc3ccc(Cl)cc3[N+](=O)[O-])cc2)n1	0	0	0	0	0
CC(=O)c1cccc(OC(=O)c2cc(S(=O)(=O)N3CCOCC3)ccc2N2CCCC2)c1	-	0	0	-	-
CC(=O)Nc1ccc(-c2cc(-c3ccccc3)nc(-c3ccccc3)n2)cc1	0	0	0	0	0
Cc1c(N)cccc1-c1nc2ccccc2[nH]1	0	0	0	11.2µM	?
Cc1cc(NC(=O)c2ccc(Cl)c(S(=O)(=O)N3CCCCC3)c2)no1	0	0	0	0	0
O=C(NCc1cc([N+](=O)[O-])ccc1O)c1cccnc1Sc1ccccc1Cl	0	0	?	3.5µM	2.8µM
Cc1c(NC(=S)NC(=O)Cc2ccccc2)cccc1C(=O)O	0	0	0	0	0
COCCCN(C(=S)Nc1cc(Cl)cc(Cl)c1)C(C)c1ccccn1 (stereo unspecified)	0	-	0	7.08µM	?
CCC(CC)N1CCN(S(=O)(=O)c2ccc(OC)cc2)CC1	0	0	0	0[1.91 µM]	0
O=C1C(Cc2c[nH]c3ccccc23)NC(=S)N1C1CCCCC1 (stereo unspecified)	0	0	0	20µM	?
CN(C(=O)c1nn(C)c2c1CS(=O)(=O)c1ccccc1-2)c1cccc(Cl)c1	-	0	0	0	0
Cc1sc2ncnc(NCc3ccccc3)c2c1C	0	0	0	0	18µM
CCOCCn1c(CC)nc2ccccc21	0	0	0	0	0
Cc1ccc(S(=O)(=O)N2C3CC(c4ccccc4)N(S(=O)(=O)c4cccc(Cl)c4)CC3C(=O)C[C@H]2c2ccccc2)cc1 (stereo partly specified)	-	0	0	-	-
Cc1ccc(/C=N/NC(=O)c2c(-c3ccccc3)noc2C)o1	0	0	0	13µM	?
COc1ccc(C(=O)NC(=S)Nc2ccc(CN3CCOCC3)cc2)cc1Cl	-	-	0	13µM	?
SMILES	PKM2 act	CtBP-E1A inh	Six1-Eya2 blk	RORg inh	VP16 counter
O=C(Nc1nc(-c2ccccn2)cs1)c1ccc(Cl)s1	0	?	?	0	0
CC(C)CCC[C@@H](C)[C@@H]1CC[C@H]2C3=CC=C4CC(O)CC[C@]4(C)[C@H]3CC[C@@]21C (stereo partly specified)	-	-	-	0	?
Cc1ccc(Cn2c(N/N=C/c3ccncc3)nc3c2c(=O)n(C)c(=O)n3C)cc1	0	0	0	0	10µM
COc1cc(/C=C2/CC(C)OC2=O)c([N+](=O)[O-])cc1OC (stereo unspecified)	0[11.5 µM]	0	0	0	0
COc1cccc(C(O)c2nc(-c3ccc4ccccc4c3)cs2)c1 (stereo unspecified)	-	0	0	-	-
Cc1ccc(NC(=O)C2(c3ccccc3)CCCC2)nc1	-	0	0	-	-
O=C(NC(=S)Nc1ccc(N2CCOCC2)cc1)c1ccco1	0	0	0	?	0
CCC(C)c1ccc(NC(=S)NN2CCOCC2)cc1 (stereo unspecified)	0	0	0	2.2µM	4.5µM
CCC(=O)NC[C@H](Cc1ccc(OCCc2nc(-c3ccccc3)oc2C)cc1)N/C(C)=C\C(=O)c1ccc(C(F)(F)F)cc1	-	-	-	?	0
